Results from PubChem BioAssay (NCI).
About 83,000 compounds went through this panel and 20% of them were active in at least one assay; those are over-represented in the sample as a whole.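 Plates (96-well) were seeded with cells, treated with compound at one concentration, and incubated for 48 hours before percent growth was determined.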 The source made the active and inactive calls. Rule for the calls: active = growth percent below 10; inactive = the rest.

These compounds were tested on SK-MEL-2 melanoma (assay: NCI-60 one-dose screen, 48 h (100 = growth as untreated, 0 = no growth, -100 = all killed)). Details: 10 µM unless noted.
`COc1ccc(-c2cc(-c3nnc(SC/C(=N\O)c4ccccc4)n3-c3ccccc3)c3ccccc3n2)cc1` was tested, and the growth was 95.2% (inactive). With `Cc1cc2c(cc1C)N(C(=O)CCl)CCN2C(=O)CCl` the growth was -68.1% (active). In the case of `COc1cc(-c2nc3ccccc3s2)ccc1OCc1nc2n(n1)S(=O)(=O)c1ccccc1N2C`, the growth is reported as 85.9% (inactive). With `O=C(Cn1c2ccccc2c2ccncc21)N/N=C\c1ccc2ccccc2c1` the growth was 63.8% (inactive). `COc1cc2ncnc(Oc3ccc(NC(=O)Nc4ccc(CN5CCOCC5)c(C(F)(F)F)c4)c4ccccc34)c2cc1OC` was tested, and the growth was 52.1% (inactive). For `COc1cc(NC(C)CCCN2C(=O)c3ccccc3C2=O)c2nccc(C)c2c1OC` (centres undefined), the growth was 87.6% (inactive). `Cc1ccc2c(c1)Nc1ccc(C)cc1C2(C)C` was tested, and the growth was 88.9% (inactive). `Cc1ccc(-c2cc(-c3nnc(SCC(=O)c4ccccc4)o3)c3ccccc3n2)cc1` was tested, and the growth was 90.7% (inactive). For `COc1ccccc1N1CCN(CC(O)COc2c(Br)c(Br)c(Br)c3c2OC(C)(C)C3)CC1` (centres undefined), the growth was 60.5% (inactive). With `Fc1ccc(/C=N/n2c(-c3cc(Cl)cc(Cl)c3Cl)nn(CNc3ccc(Cl)nn3)c2=S)cc1` the growth was 98.1% (inactive). With `Nc1nc(Nc2ccc(OCc3cccc(F)c3)cc2)c2c(n1)[nH]c1ccc(O)cc12` the growth was -63% (active). `N#CC(C#N)=C(C#N)c1c[nH]c2ccccc12` was tested, and the growth was 90.9% (inactive). For `FC(F)(F)c1cn(CC2CNC2)c2ncnc(Cl)c12`, the growth was 103% (inactive). With `Cc1cc(N2CCOCC2)nc(N(CCNc2ccnc3cc(Cl)ccc23)Cc2ccco2)n1` the growth was 23.3% (inactive).
